IMPase cell inh = membrane-permeable compound that blocks inositol monophosphatase. P97697. CHO-M1 cells, IP1 accumulation, HTRF TR-FRET ratio. inhibition (IP1 accumulation), % at 46.1 µM. 120,000 tested, under 10 active; active = well fitted curve in the direction sought with a large enough effect in the signal ratio, not every such curve was filed as active; inconclusive = small, poorly fitted or top-dose-only effect, or a change in a side signal; inactive = no such curve, though single readings can be large or run the other way; the % refers to the signal ratio;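 note: cells stimulated with carbachol in lithium chloride buffer; plate controls were DMSO basal wells for no effect and reference inhibitor wells for full effect; higher means more IMPase inhibition seen as more IP1 and lower FRET ratio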
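Measured: the HTRF emission ratio (665/620 nm) plus the 620 nm donor channel, each fitted to the Hill equation to give AC50. Cells were CHO-M1 given compounds up to 46 uM and a 30 min carbachol stimulation at 37C.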
15-hLO-2 inh = blocks human 15-lipoxygenase 2 activity | 110,000 compounds, 0.56% hits | purified 15hLO-2, xylenol orange hydroperoxide absorbance | Potency, µM (top dose mostly 57.1 µM), inactives show top-dose activity change, negative = inhibition, most hits filed as inhibitors | AID 881 | O15296; note: potency is the fitted concentration of half-maximal effect; nearly all actives have a fitted effect of over 60% in size
Target sequence (O15296 whole entry, looked up): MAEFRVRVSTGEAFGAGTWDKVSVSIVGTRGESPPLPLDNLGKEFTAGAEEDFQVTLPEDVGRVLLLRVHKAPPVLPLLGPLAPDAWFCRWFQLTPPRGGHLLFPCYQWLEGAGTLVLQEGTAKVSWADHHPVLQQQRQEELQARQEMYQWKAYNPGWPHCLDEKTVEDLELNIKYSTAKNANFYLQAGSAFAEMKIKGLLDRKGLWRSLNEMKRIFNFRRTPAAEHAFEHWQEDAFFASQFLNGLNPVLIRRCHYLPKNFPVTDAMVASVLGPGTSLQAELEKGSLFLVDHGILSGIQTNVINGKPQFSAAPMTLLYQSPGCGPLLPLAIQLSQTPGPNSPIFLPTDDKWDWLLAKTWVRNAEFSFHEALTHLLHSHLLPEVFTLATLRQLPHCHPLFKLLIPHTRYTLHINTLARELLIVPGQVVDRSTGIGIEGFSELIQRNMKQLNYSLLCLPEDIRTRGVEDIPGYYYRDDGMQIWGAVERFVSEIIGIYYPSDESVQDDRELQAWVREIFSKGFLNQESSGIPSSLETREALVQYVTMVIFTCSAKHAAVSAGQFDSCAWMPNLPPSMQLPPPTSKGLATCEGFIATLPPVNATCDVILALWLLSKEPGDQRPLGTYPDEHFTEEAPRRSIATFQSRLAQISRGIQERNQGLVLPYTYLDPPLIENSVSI
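Purified human 15hLO-2 (50 nM final) preincubated with compounds 15 min at room temperature in 25 mM Hepes pH 7.5, 0.01% Triton X-100, then 45 uM arachidonic acid added for 90 min; hydroperoxide detected via ferrous/xylenol orange, 573/405 nm absorbance ratio.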
IMPase Li cell = membrane-permeable IMPase blocker, potentiated with lithium. CHO-M1 cells, IP1 TR-FRET (IP-One), carbachol + lithium. Potency, µM (top dose mostly 59.4 µM), inactives show at the top dose activity, negative = IMPase inhibition, usual class: inhibitors. 210,000 compounds, 0.35% hits. AID 1457;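 note: IP1 builds up when IMPase is blocked and the TR-FRET signal falls; potency is the fitted concentration of half-maximal effect; plate controls were basal vehicle for no effect and high inhibitor control for full effect; nearly all actives have a fitted effect of over 50% in size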
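Lithium-sensitised IP1 accumulation assay; M1-expressing CHO cells treated 30 min at 37C with compound. Competitive antibody detection by time-resolved FRET followed a 10 min room-temperature lysis step.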
12-hLO inh = 12-hLO (ALOX12) enzyme inhibition | 150,000 compounds, 0.12% hits | Potency, µM (titrated, usually from 57.1 µM), inactives show at the highest dose activity change, negative = inhibition, hits mostly inhibitors | P18054 | purified 12-hLO, xylenol orange hydroperoxide absorbance; note: potency is the fitted concentration of half-maximal effect; nearly all actives have a fitted effect of over 55% in size
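Purified human 12hLO (150 nM), preincubated 15 min with compound, then 40 uM arachidonic acid for 30 min, room temperature, Hepes pH 7.0 with 0.01% Triton X-100. Hydroperoxide detected by ferrous iron/xylenol orange; 573/405 nm absorbance ratio gives reaction progress.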
Active calls of the source: *; u = inconclusive; x = no result given; ! = not confirmed by another sample; [ ] = dose if it differs, or a comment. Only some compounds are listed: those with a hit (about 0.57% of all), similar ones and a draw of the others. Unless noted, calls come from the whole dose curve; as a rule, active = well fitted curve in the direction sought with a large enough effect; inconclusive = small, poorly fitted or top-dose-only effect, or another doubt; inactive = no such curve, though single readings can be large; an effect the other way counts as inactive or inconclusive. Unless noted, % is set by controls: 0 for no effect and ±100 for the full control effect.

SMILES	IMPase cell inh	15-hLO-2 inh	IMPase Li cell	12-hLO inh
COc1ccc(CCn2c(SCC(=O)Nc3cc(C)on3)nc3ccsc3c2=O)cc1OC	u	5%[11.4 µM]	11µM*	-2%
N#Cc1cccc(NC(=O)N2CCCC3(CCN(C(=O)c4csnn4)CC3)C2)c1	x	2%	18%	1%
CCCCCC(=O)/C=C/[C@H]1[C@H](O)CC(=O)[C@@H]1C/C=C\CCCC(=O)O	x	x	9%	-1%
COc1ccc2cc(C#N)c(SCC(=O)NNC(=O)Cc3ccccc3)nc2c1	-2	u	u	2%
COc1ccc(CCn2c(SCC(=O)Nc3cc(C)on3)nc3ccccc3c2=O)cc1OC	-3	-17%	-8%[38.3 µM]	0%
COc1cc(/C=C/C(=O)N2CCCCC2=O)cc(OC)c1OC	3	-8%	13%	2%
CCCCCCCCCCCCCCC/C=C/[C@@H](O)[C@H](NC(=O)CCCCCCCCCCCCC)OC (tested in a mixture with another compound)	x	x	-9%	x
O=C(NC(=S)Nc1ccc(N2CCCCC2)cc1)c1cccs1	7	20µM*	4%	u
COC(=O)c1ccc2c(c1)C(C)(C)C(/C=C/c1ccccc1O)=[N+]2C	5	16µM*	32%[38.3 µM]	14µM*
CCc1ccccc1N1CSC2=C(C#N)C(c3cc(OC)c(OC)cc3OC)CC(=O)N2C1 (configuration not stated)	8	10µM*	-23%[38.3 µM]	u
S=C(NCc1ccco1)Nc1ccc(Cl)c(Cl)c1	-18	u	9%[38.3 µM]	18µM*
Cc1csc(NC(=O)c2cc3c(s2)-c2ccccc2OC3)n1	-5	x	1%	8%
CS(=O)(=O)N1CCC[C@@]2(CCN(c3ccccn3)C2)C1	x	-4%	15%	0%
CC#CCN1c2ccccc2[C@]23C[C@@H](C(=O)OC)N(S(=O)(=O)c4cccs4)C2=NC(C(=O)OC)=C(C(=O)OC)[C@H]13	x	x	1%	-1%[11.4 µM]
CCOC(=O)CSc1nc(-c2ccccc2)nc2ccc(F)cc12	u	5%	10µM*	-4%
COc1ccc(Oc2ncc3nc(C)c(=O)n(Cc4cccc(OC)c4)c3n2)cc1	x	-18%	23%	x
N#Cc1ccc(CSc2nnc(NC(=O)c3ccc4ncsc4c3)s2)cc1	x	x	7.9µM*	x
CO[C@@H]1C=CO[C@]2(C)Oc3c(C)c(O)c4c(O)c(c(C=NN5CCN(C)CC5)c(O)c4c3C2=O)NC(=O)C(C)=CC=C[C@H](C)[C@H](O)[C@H](C)[C@H](O)[C@H](C)[C@H](OC(C)=O)[C@H]1C	-1[20.6 µM]	-12%[25.6 µM]	6%	-6%[25.6 µM]
Cc1sc2ncnc(SCC(=O)N(C)C3CCS(=O)(=O)C3)c2c1C (configuration not stated)	x	x	6%	x
COc1ccc(C(=O)N(O)c2ccccc2)cc1	x	x	-1%	x
COc1ccc(CCN(C)CCCOc2ccc(S(=O)(=O)c3[nH]c4ccccc4c3C(C)C)cc2)cc1OC	4	3%	28%	-2%
O=c1[nH]c(SCc2nc3ccccc3n2Cc2ccccc2)nc2ccccc12	17	-5%	7.9µM*	-5%
COc1ccc(-c2ccc(C#N)c(SCC(=O)NCCc3ccccc3)n2)cc1OC	-2	x	-15%	-1%
CCNc1ncc2nc(-c3ccc(Cl)cc3)c(=O)n(C[C@H]3CCCO3)c2n1	x	0%	10µM*	x
N#C/C(=C\c1ccc(O)c(O)c1)C(=O)OCCc1cccs1	2	13µM*	13%	u
SMILES	IMPase cell inh	15-hLO-2 inh	IMPase Li cell	12-hLO inh
COc1ccc(OC)c(C2CC(=O)N3CN(c4ccccc4F)CSC3=C2C#N)c1 (configuration not stated)	6	32µM*	9%[38.3 µM]	32µM*
O=C(O)c1c[nH]c2c(ccc3[nH]cc(C(=O)O)c(=O)c32)c1=O	x	2%[11.4 µM]	-21%	-2%[11.4 µM]
Cc1ccccc1NC(=O)C1CCN(c2cc(-c3ccccc3)nc3ncnn23)CC1	-9	x	8.9µM*	2%
Cc1ccc(-c2cn3cccnc3n2)cc1	x	x	10µM*	x
CCc1ccc(OCC(=O)Nc2ccc(-c3nc4ccccc4o3)c(O)c2)cc1	1	-9%	5.6µM*	-3%
O=C(O)C(Cc1ccccc1)N1C(=O)/C(=C/c2ccccc2)SC1=S (configuration not stated)	x	x	1%	-1%
O=C(COc1ccccc1)Nc1ccc(-c2nnc(-c3ccco3)o2)cc1	3	-4%	13µM*	-2%
COc1ccccc1C1C(C(=O)c2cc3ccccc3o2)=C(O)C(=O)N1CCN(C)C (configuration not stated)	-27	6%	8.9µM*	10%
C=CCOC(=O)NC(c1ccc(F)c(F)c1)C(C(C)=O)C(=O)OC (configuration not stated)	x	x	18%	x
O=C(c1ccc(Cl)c(Cl)c1)c1cc(-c2ccccn2)c(N2CCOCC2)s1	-19	-10%	10µM*	-10%
COc1cccc(Cn2c(=O)c(-c3ccc(Cl)cc3)nc3cnc(OC)nc32)c1	x	-5%	1%	x
CSC(N)=NCCC[C@@H](N)C(=O)O	12	-3%	x	-4%
Cc1[nH]c2ccccc2c1-c1cc(-c2cc(-c3c(C)[nH]c4ccccc34)nc(N)n2)nc(N)n1	x	-4%[11.4 µM]	-7%	2%[11.4 µM]
Cc1nc2ccccc2nc1SCC(=O)N1CCC(C)CC1	u	3%	13µM*	4%
COCCCN1C(=O)C(=O)/C(=C(/O)c2ccc(OC(C)C)cc2)C1c1cccnc1 (configuration not stated)	-21	8%	11µM*	-13%
COc1cc(NC(=S)NCCC(c2ccccc2)c2ccccc2)c(OC)cc1Cl	-21	x	x	22µM*
CCC(Sc1nc(-c2ccccc2)c(C#N)c(=O)[nH]1)C(=O)Nc1cc(C)on1 (configuration not stated)	u	-2%	11µM*	-4%
COC(=O)C1=C(C)NC(C)=C(C(=O)OCCCN2CCC(c3ccccc3)(c3ccccc3)CC2)C1c1cccc([N+](=O)[O-])c1 (configuration not stated)	x	x	30%	x
CCOC(=O)C1(C)/C(=N/Nc2cccc(Cl)c2)C(=O)C(=O)N1c1ccccc1 (configuration not stated)	8	-21%	-7%[38.3 µM]	3.2µM*
CCn1c2ccccc2c2cc(NC(=O)c3ccc(Br)o3)ccc21	4	3.2µM*	21%[38.3 µM]	-7%
CSc1nc(N)nc(SCC(=O)C23CC4CC(CC(C4)C2)C3)c1C#N	x	x	12%	-2%
Cc1ccc(-c2nc3cccnc3o2)cc1NC(=O)COc1ccc(C(C)(C)C)cc1	14	8%	36%[38.3 µM]	-9%
Nc1c(S(=O)(=O)O)cc(S(=O)(=O)O)c2ccc(N=Nc3ccccc3)c(O)c12	x	-2%[11.4 µM]	14%	-3%[11.4 µM]
Cc1ccc(Cl)cc1N	x	-1%	8%	2%
CCN(CC)CCN1C(=O)C(O)=C(C(=O)c2sc(C)nc2C)C1c1cccnc1 (configuration not stated)	2	-6%	19%[38.3 µM]	1%
SMILES	IMPase cell inh	15-hLO-2 inh	IMPase Li cell	12-hLO inh
CC(=O)Nc1ccc(N2CCN(C(C)=O)CC2)cc1	-4	-7%	5%[38.3 µM]	-7%
COc1ccc(-n2cc(-c3ccc(Br)cc3)[nH]c2=S)cc1	x	x	11µM*	x
CC1=NOC(=O)/C1=C\c1ccc(-c2ccc(Br)cc2)o1	x	x	-13%	x
Cc1ccc(-c2nc3cccnc3o2)cc1NC(=O)COc1ccc(Cl)cc1C	u	u	6.3µM*	5%
Nc1ccc2nc(-c3ccccc3)sc2c1	u	1%	11µM*	-10%
O=C(O)/C=C\c1ccc(O)c(O)c1	8[20.6 µM]	-3%[25.6 µM]	1%	4%[25.6 µM]
CC(=O)C1=C(O)C(=O)N(c2ccc(Br)cn2)C1c1ccccc1F (configuration not stated)	-10	8%	11µM*	11%
COc1ccc(C(=O)OCc2cc3cccc(C)c3[nH]c2=O)cc1	6	-1%	10µM*	-5%
O=C1NN(c2ccccc2)C(=O)/C1=C\c1cccc(OC(=O)c2cccs2)c1	-1	16µM*	24%[38.3 µM]	u
Cc1ccccc1S(=O)(=O)Nc1nc2ccccc2nc1Cl	x	x	3.5µM*	x

Screens deposited in PubChem BioAssay by National Center for Advancing Translational Sciences (NCATS).
